Results filed as inconclusive are left out. A number with no mark means an inactive call. Activity calls are given as the source filed them. Unless noted, calls follow the shape of the dose curve; as a rule, active = well fitted curve in the direction sought with a large enough effect in the repeat runs; inconclusive = weak or mixed curves; inactive = no such curve, though single readings can be large; an effect the other way counts as inactive or inconclusive.

Consider eleven compounds from PubChem BioAssay (Tox21).

A short description of experiment [1]: qHTS assay for identifying genotoxic compounds that show differential cytotoxicity against isogenic chicken DT40 cell lines with known DNA damage response pathways - wild type cell line (AID 743012). Also: nearly all actives have a fitted effect of over 60% in size. The method in brief: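 Luminescent ATP viability signal (CellTiter-Glo, 30 min RT) recorded after wild type DT40 cells were incubated with compounds for 40 h at 37 C/5% CO2.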

A short description of experiment [2]: qHTS assay for identifying genotoxic compounds that show differential cytotoxicity against isogenic chicken DT40 cell lines with known DNA damage response pathways - Rev3 mutant cell line (AID 743014). Also: nearly all actives have a fitted effect of over 55% in size.
A short description of experiment [3]: qHTS assay for identifying genotoxic compounds that show differential cytotoxicity against isogenic chicken DT40 cell lines with known DNA damage response pathways - Rad54/Ku70 mutant cell line (AID 743015; also: nearly all actives have a fitted effect of over 60% in size). (In general: In qHTS, concentration-response curves come from the screen itself.)
A short description of experiment [4]: qHTS assay to identify small molecule antagonists of the androgen receptor (AR) signaling pathway - cell viability counter screen (AID 743033; also: nearly all actives have a fitted effect of over 45% in size).
Experiment [5] is described as follows: qHTS assay to identify small molecule antagonists of the thyroid receptor (TR) signaling pathway - cell viability counter screen (AID 743064). Also: nearly all actives have a fitted effect of over 50% in size. Also: potency is read from the fitted curve at half-maximal effect. Summed up: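 GH3.TRE-Luc rat pituitary cells dosed after 4 hr plating, co-stimulated with T3 at 1 nM final, incubated 23.5 h at 37 C. Viability measured in the same wells by CellTiter-Fluor fluorescence after 30 min further at 37 C.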

Experiment [6] addresses Estrogen receptor (Homo sapiens) (UniProt P03372). The experiment in a line: qHTS assay to identify small molecule antagonists of the estrogen receptor alpha (ER-alpha) signaling pathway (AID 743069; active = well fitted curve in the direction sought with a large enough effect in the signal ratio in the repeat runs, not every such curve was filed as active; the % refers to the signal ratio). Summed up: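 Fluorescence intensity from a beta-lactamase FRET substrate served as the read-out. Cells: HEK293 with stably integrated ER-alpha-UAS-bla reporter. Agonist 17beta-estradiol was co-added with compounds; incubation 18 hr at 37C, substrate 2 hr at room temperature.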

Experiment [7] can be described thus: qHTS assay to identify small molecule antagonists of the estrogen receptor alpha (ER-alpha) signaling pathway - cell viability counter screen (AID 743074; calls by dose curve; also: nearly all actives have a fitted effect of over 45% in size).
Experiment [8] has as its target Estrogen receptor (Homo sapiens) (UniProt P03372). Description: qHTS assay to identify small molecule agonists of the estrogen receptor alpha (ER-alpha) signaling pathway (AID 743075; calls by dose curve).
Experiment [9] shares this target. The experiment in a line: qHTS assay to identify small molecule agonists of the estrogen receptor alpha (ER-alpha) signaling pathway using the BG1 cell line (AID 743079). Also: nearly all actives have a fitted effect of over 20% in size. Also: potency is read from the fitted curve at half-maximal effect.
Experiment [10] in a line: qHTS assay to identify small molecule antagonists of the estrogen receptor alpha (ER-alpha) signaling pathway using the BG1 cell line (AID 743080; calls by dose curve;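 also: BG1 cells stimulated with 17beta-estradiol alongside compound; series mostly up to about 70 µM; nearly all actives have a fitted effect of over 25% in size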). The method in brief: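 Seeding, 24 h rest, compound transfer from DMSO, 17beta-estradiol addition, 21.5 h incubation, CellTiter-Fluor (30 min, 37 C), then ONE-Glo (30 min, room temperature): this sequence was run on BG1-Luc-4E2 reporter cells.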

Experiment [11] in a line: qHTS assay to identify small molecule antagonists of the estrogen receptor alpha (ER-alpha) signaling pathway using the BG1 cell line - cell viability counter screen (AID 743081).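 Also: compound given together with 17beta-estradiol as the ER stimulus; series mostly up to about 70 µM; nearly all actives have a fitted effect of over 45% in size.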
A further experiment addresses Aromatase (Homo sapiens) (UniProt P11511). Description: qHTS assay to identify aromatase inhibitors (AID 743083). Also: series mostly up to about 70 µM; nearly all actives have a fitted effect of over 55% in size.
Experiment [12] in a line: qHTS assay to identify small molecule antagonists of the androgen receptor (AR) signaling pathway using the MDA cell line - cell viability counter screen (AID 743041; also: nearly all actives have a fitted effect of over 45% in size). Summed up:
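Using the breast carcinoma line MDA-kb2 AR-luc, test chemicals were co-incubated with R1881 for 16 h; CellTiter-Fluor reagent, added at 15.5 h, provided a fluorescence measure of live cells.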

Experiment [13] can be described thus: qHTS assay to identify small molecule antagonists of the thyroid receptor (TR) signaling pathway (AID 743065). Also: nearly all actives have a fitted effect of over 55% in size. Also: potency is read from the fitted curve at half-maximal effect. The method in brief:
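Antagonism measured as loss of luciferase signal in GH3 cells stably carrying a TRE-luciferase reporter, co-treated with compound and T3 (1 nM final) for 23.5 h at 37 C. Viability was read in the same well by CellTiter-Fluor.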

Experiment [14] concerns thyroid hormone receptor (rat, GH3 cells). Description: qHTS assay to identify small molecule agonists of the thyroid receptor (TR) signaling pathway (AID 743066; calls by dose curve).
Experiment [15] can be described thus: qHTS assay to identify small molecule antagonists of the glucocorticoid receptor (GR) signaling pathway - cell viability counter screen (AID 720693). Also: nearly all actives have a fitted effect of over 55% in size.

Chain of Aromatase (Homo sapiens) (P11511 whole entry, looked up): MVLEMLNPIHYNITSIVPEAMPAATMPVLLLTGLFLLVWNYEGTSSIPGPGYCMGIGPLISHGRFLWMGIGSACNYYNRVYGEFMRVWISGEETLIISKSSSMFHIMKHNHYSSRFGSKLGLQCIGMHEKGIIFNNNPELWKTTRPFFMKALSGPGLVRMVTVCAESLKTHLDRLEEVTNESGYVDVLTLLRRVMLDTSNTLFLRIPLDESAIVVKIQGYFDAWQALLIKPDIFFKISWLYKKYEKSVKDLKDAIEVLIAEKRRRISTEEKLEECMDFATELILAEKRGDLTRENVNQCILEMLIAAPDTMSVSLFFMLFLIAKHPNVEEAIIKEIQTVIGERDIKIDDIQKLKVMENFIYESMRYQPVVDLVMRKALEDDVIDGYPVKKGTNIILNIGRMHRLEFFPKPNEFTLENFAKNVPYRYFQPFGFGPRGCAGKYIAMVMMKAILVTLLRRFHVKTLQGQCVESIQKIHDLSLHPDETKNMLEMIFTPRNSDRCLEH
Chain of Estrogen receptor (Homo sapiens) (P03372 whole entry, looked up): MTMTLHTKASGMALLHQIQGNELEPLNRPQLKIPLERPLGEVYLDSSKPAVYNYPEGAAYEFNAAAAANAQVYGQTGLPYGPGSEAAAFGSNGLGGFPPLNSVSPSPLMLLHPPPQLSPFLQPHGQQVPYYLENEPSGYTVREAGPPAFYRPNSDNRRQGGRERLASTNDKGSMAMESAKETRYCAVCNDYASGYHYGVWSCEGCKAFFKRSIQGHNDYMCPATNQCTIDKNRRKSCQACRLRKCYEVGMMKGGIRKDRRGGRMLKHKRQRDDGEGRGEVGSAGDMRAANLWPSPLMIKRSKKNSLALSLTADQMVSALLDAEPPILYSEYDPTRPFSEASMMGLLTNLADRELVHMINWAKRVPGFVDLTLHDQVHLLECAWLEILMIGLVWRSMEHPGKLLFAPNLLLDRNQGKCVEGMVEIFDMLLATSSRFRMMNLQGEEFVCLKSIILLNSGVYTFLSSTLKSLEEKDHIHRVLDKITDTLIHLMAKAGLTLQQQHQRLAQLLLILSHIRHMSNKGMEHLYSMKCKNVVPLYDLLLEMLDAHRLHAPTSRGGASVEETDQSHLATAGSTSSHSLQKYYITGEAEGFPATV

Take `CCCCCCC`: the Potency result in experiment [1], in experiment [2], in experiment [3], in [5], in experiment [6] and in experiment [7] was “inactive” each time. The Potency result (in [9]; in experiment [11]; in the experiment with Aromatase (Homo sapiens)) was “inactive” throughout. Further, the compound was classed as inactive in experiment [4], in experiment [8] and in [10].

With `CC(=O)N(CC(O)CN(C(C)=O)c1c(I)c(C(=O)NCC(O)CO)c(I)c(C(=O)NCC(O)CO)c1I)c1c(I)c(C(=O)NCC(O)CO)c(I)c(C(=O)NCC(O)CO)c1I` (stereo unspecified), the Potency result in experiment [1], in [2], in [3], in [12], in experiment [13] and in experiment [6] was “inactive” in each case. The Potency result (in experiment [7]; in [9]; in experiment [11]; in the experiment with Aromatase (Homo sapiens)) was “inactive” each time. Also, the outcome in experiment [14], in experiment [8] and in [10] was inactive.

On to `COc1ccc(Nc2ccc(OC)cc2)cc1`, for which the outcome in [15], in experiment [4], in experiment [14] and in experiment [8] was inactive. Besides, the Potency entry (in experiment [5]; in [13]; in [6]; in [7]; in experiment [11]; with Aromatase (Homo sapiens)) was “inactive” in each case. In addition, in experiment [9], the Potency is 3.93 µM (active).

Consider `CN1CCN(c2c(F)cc3c(=O)c(C(=O)O)cn(CCF)c3c2F)CC1`, for which the call in experiment [15], in experiment [4], in [14], in [8] and in experiment [10] was inactive. In addition, the Potency result (in experiment [12]; in [5]; in [13]; in experiment [6]; in experiment [7]; in the experiment with Aromatase (Homo sapiens)) was “inactive” in each case.

For `O=C1CCCCCCCCCCC(=O)OCCO1`, the Potency result in [1], in [2], in [3], in experiment [12], in [5] and in experiment [13] was “inactive” in each case. The Potency entry (in [6]; in experiment [9]; in [11]; with Aromatase (Homo sapiens)) was “inactive” each time. Also, the compound was called inactive in experiment [4], in experiment [14] and in [8].

As to `CN1[C@@H]2CC[C@H]1CC(OC(=O)c1c[nH]c3ccccc13)C2` (stereo partly specified), the outcome in experiment [15], in experiment [4] and in [14] was inactive. Moreover, the Potency entry (in [3]; in experiment [7]; in [11]; with Aromatase (Homo sapiens)) was “inactive” in each case. Further, the Potency in experiment [5] was 23.7 µM (active); in experiment [13], 26.6 µM (active).

Consider `COc1cc(N)c(Cl)cc1C(=O)NC1CCN(Cc2ccccc2)CC1`, for which the outcome in experiment [15], in experiment [8] and in experiment [10] was inactive. The Potency entry in experiment [5], in experiment [6], in [7], in experiment [9] and in experiment [11] was “inactive” throughout.

`O=C(O[C@@H](C(=O)O)[C@@H](OC(=O)c1ccccc1)C(=O)O)c1ccccc1`: the Potency entry in experiment [1], in experiment [2], in [3], in experiment [12], in experiment [5] and in experiment [6] was “inactive” in each case. For the same compound, the Potency result (in experiment [7]; in [9]; in experiment [11]; in the experiment with Aromatase (Homo sapiens)) was “inactive” throughout. In addition, the compound was called inactive in experiment [4], in [8] and in experiment [10].

Consider `COC(=O)N[C@H](C(=O)N[C@@H](Cc1ccccc1)[C@@H](O)CN(Cc1ccc(-c2ccccn2)cc1)NC(=O)[C@@H](NC(=O)OC)C(C)(C)C)C(C)(C)C`, for which the result in experiment [15], in [4], in experiment [14] and in experiment [8] was inactive. Moreover, the Potency result (in experiment [12]; in experiment [5]; in [6]; in [11]; with Aromatase (Homo sapiens)) was “inactive” each time. Besides, the Potency in experiment [13] is 26.6 µM (active).

As to `CCCN(CCC)C(=O)C(CCC(=O)O)NC(=O)c1ccccc1` (stereo unspecified), the call in experiment [15], in [4] and in experiment [14] was inactive. Besides, the Potency entry (in [3]; in [5]; in [13]; in experiment [7]; in [11]; with Aromatase (Homo sapiens)) was “inactive” each time.

`O=C(O)[C@@H]1CSCN1`: the result in experiment [15], in experiment [4] and in experiment [14] was inactive. Besides, the Potency entry (in experiment [3]; in [13]; in [7]; with Aromatase (Homo sapiens)) was “inactive” throughout.
